# From PubChem BioAssay
# A selection: hits, their analogues and other compounds. The true share with any hit is near 3%.
# GDH-TPI counter: counter-screen for M. tuberculosis FBA inhibitors: GDH-TPI coupled enzymes; GDH-TPI coupled enzyme counterscreen, NADH absorbance; inhibition, % at 4.8 µM; actives 1.2% (n = 360,000); in the data active = inhibition above about 30%;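 note: 0% = DMSO wells and 100% = wells lacking the enzyme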
# Mtb BioA inh: BioA (M. tuberculosis) enzyme inhibition | purified M. tuberculosis BioA enzyme, plate reader | inhibition, % at 9.99 µM | actives 0.096% (n = 360,000) | AID 602481; in the data active = inhibition above about 40%
# Rv3671c protease: Rv3671c (M. tuberculosis) protease inhibition; P9WHR9; inhibition, % at 5.96 µM; actives 0.048% (n = 320,000); AID 2606; in the data active = inhibition above about 38%;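 note: extracellular domain of Rv3671c used as enzyme; 0% = enzyme with DMSO and 100% = no enzyme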
# FBA Mtb inh: inhibitors of M. tuberculosis fructose-bisphosphate aldolase. P9WQA3. purified M. tuberculosis FBA, fluorescence read-out. inhibition, % at 1 µM. actives 2.3% (n = 360,000). AID 588726; in the data active = inhibition above about 27%;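 note: 0% = vehicle and 100% = reference inhibitor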
# Target sequence (P9WQA3 whole entry, looked up): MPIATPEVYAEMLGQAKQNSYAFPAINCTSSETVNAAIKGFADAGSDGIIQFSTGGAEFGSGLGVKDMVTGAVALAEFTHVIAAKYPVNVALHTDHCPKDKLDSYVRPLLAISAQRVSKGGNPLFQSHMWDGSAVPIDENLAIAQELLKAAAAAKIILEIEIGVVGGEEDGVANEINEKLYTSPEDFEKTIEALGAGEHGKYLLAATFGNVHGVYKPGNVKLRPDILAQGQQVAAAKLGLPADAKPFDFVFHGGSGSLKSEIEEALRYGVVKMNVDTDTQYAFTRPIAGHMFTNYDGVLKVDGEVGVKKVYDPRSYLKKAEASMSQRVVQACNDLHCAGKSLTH
# FadD28 binding: M. tuberculosis FadD28 bisubstrate binding inhibition; AID 588549; actives 0.22% (n = 360,000); FadD28 bisubstrate probe binding, fluorescence polarization; inhibition, % at 12.5 µM; in the data active = inhibition above about 8.5%, passing the limit was not always enough
# * marks the source's active call; other numbers are inactive results; · = no result given; + = active, no number.
SMILES,GDH-TPI counter,Mtb BioA inh,Rv3671c protease,FBA Mtb inh,FadD28 binding
Cc1c(C=NNc2ccccc2)[nH]c(=O)[nH]c1=O,32*,·,·,6,-1
Cc1ccc(S(=O)(=O)NC(C(=O)Oc2ccc3c(C)c(Cl)c(=O)oc3c2)c2ccccc2)cc1 (stereo unspecified),7,1,9,+,-2
C[C@H]1CN([C@@H](C)CO)C(=O)c2cc(NC(=O)Cc3ccccc3)ccc2O[C@H]1CN(C)Cc1ccc2c(c1)OCO2,·,1,·,·,·
CC(=O)/C(N=Nc1ccc(C(=O)O)cc1[N+](=O)[O-])=C(\C)O,69*,-1,1,-2,-2
COCCCNC(=O)c1c(N)n(-c2ccccc2)c2nc3ccccc3nc12,13,0,-14,+,-4
CC(=O)Nc1ccc(-c2ccnc3c2CC(C)(C(=O)NCc2ccco2)O3)cc1 (stereo unspecified),7,2,·,10,-1
CC(=O)Nc1c(S(=O)(=O)c2ccccc2)c2nc3ccccc3nc2n1Cc1ccccc1,11,-1,-1,148*,-4
C[C@@H]1CCCCO[C@@H](CN(C)C(=O)Cc2ccccc2)[C@H](C)CN([C@H](C)CO)C(=O)c2cc(NC(=O)Nc3ccccc3)ccc2O1,·,-2,·,·,·
Cc1c2c(n3c(nc4ccccc43)c1C#N)N(CCN(C)C)CC2,-2,·,-4,+,-1
CO[C@@H]1CN(C)C(=O)c2cc(NC(=O)NC(C)C)ccc2OC[C@H](C)NC[C@H]1C,·,-2,·,·,·
CC(C)NC(=O)NCC[C@H]1CC[C@@H](NC(=O)Nc2ccccc2)[C@@H](CO)O1,·,1,·,·,·
COc1ccc(/C=N/Nc2ccc(C(=O)O)cc2)cc1OC,47*,0,6,-2,0
Cc1noc(C)c1S(=O)(=O)Nc1ccc2c(c1)CC(=O)N([C@@H](C)CO)C[C@H](C)[C@@H](CN(C)C(=O)NC1CCCCC1)O2,·,-1,·,·,·
CC1S/C(=N/N=C/c2ccco2)NC1=O (stereo unspecified),39*,-2,-5,-2,-2
CCOC(=O)CSc1nc2nc(Cl)c(Cl)nc2[nH]1,33*,1,·,+,-4
CCN1CCN(c2cc3c(cc2F)c(=O)c(C(=O)O)cn3C2CC2)CC1,7,-6,-7,13,-1
Cc1ccc(C(=O)Nc2sc3c(c2C(=O)O)CCCC3)o1,36*,0,-1,14,-2
C[C@@H]1CN([C@H](C)CO)C(=O)c2cc(NC(=O)Nc3cccc4ccccc34)ccc2O[C@H]1CN(C)Cc1ccc(C(=O)O)cc1,·,0,·,·,·
Cc1cnc(NC(=O)c2sc(Nc3ccccc3)nc2N)o1,31*,1,-1,-1,0
COC(=O)C(NC(=O)c1ccccc1)=C1C=C(C)OC(C)=C1,31*,0,7,-3,-3
COc1cc(NCc2ccccc2O)c2ncccc2c1,-1,-1,·,0,12*
O=C(c1cc2c(ccc3ccccc32)oc1=O)N1CCCC1,16,1,1,166*,0
COc1ccc(CN(C)C[C@H]2Oc3ccc(NS(=O)(=O)c4ccc(C)cc4)cc3C(=O)N([C@@H](C)CO)C[C@@H]2C)cc1,·,-1,·,·,·
CNC[C@@H]1OCCCC[C@H](C)Oc2ccc(NC(=O)Nc3ccc(OC)cc3)cc2C(=O)N([C@H](C)CO)C[C@H]1C,·,0,·,·,·
C[C@@H]1CCCCO[C@H](CN(C)C(=O)Nc2ccc3c(c2)OCO3)[C@@H](C)CN([C@@H](C)CO)C(=O)c2cc(NS(=O)(=O)c3ccccc3)ccc2O1,·,2,·,·,·
SMILES,GDH-TPI counter,Mtb BioA inh,Rv3671c protease,FBA Mtb inh,FadD28 binding
S=c1ncc2[nH]c(=S)[nH]c2[nH]1,36*,-1,·,1,-1
COc1ccccc1-c1nnc(-c2ccc(C)cc2)o1,-5,2,-2,15,-2
CN(C)c1ccc(/C=N/NC(=O)CSc2ccccn2)cc1,60*,5,-3,1,-3
CCOc1ccc(C2C(C(=O)OC)=CN(CCOC)C=C2C(=O)OC)cc1,8,2,-1,+,1
O=C(Oc1cc2oc(=O)cc(-c3ccccc3)c2cc1Cl)C1CCCCC1,16,0,-1,32*,-2
CCOc1ccc(C2OC34CCCCC3C(C#N)(C#N)C2(C#N)C(=N)O4)cc1OC (stereo unspecified),-3,-3,37,75*,1
CCOC(=O)C1CCCN(C(=O)c2cn(C)c3ccc(S(=O)(=O)N4CCCC4)cc3c2=O)C1 (stereo unspecified),21,0,-2,2,-1
CCOc1cc(/C=N\NC(=O)c2c(C)nc3ccccn23)ccc1O,48*,0,-3,-1,0
O=C(N/N=C/c1cc2c(cc1[N+](=O)[O-])OCO2)c1ccc2c(c1)OCO2,-4,·,0,0,·
COc1ccc(C(=O)/C=C/c2ccc(O)cc2)cc1,31*,0,-11,-2,-3
CCC(=O)N1N=C(c2ccc(NS(C)(=O)=O)cc2)CC1c1ccc(C)cc1 (stereo unspecified),17,3,3,+,-4
COc1ccc(NC(=O)N(C)C[C@@H]2Oc3ccc(NC(=O)CCCN(C)C)cc3C(=O)N([C@H](C)CO)C[C@H]2C)cc1,·,-2,·,·,·
CCOC(=O)C(=CNc1cccc(C)c1C)C(=O)OCC,15,·,0,-2,-3
O=C(c1ccccc1)c1ccc(O)cc1O,52*,·,-7,2,-2
O=C(NCc1ccccn1)c1cc2c(ccc3ccccc32)oc1=O,17,0,-5,172*,-1
C[C@@H]1CCCCO[C@H](CN(C)S(=O)(=O)c2ccc(Cl)cc2)[C@@H](C)CN([C@@H](C)CO)C(=O)c2cc(NC(=O)Cc3ccccc3)ccc2O1,·,-2,·,·,·
CCC(=O)N1C[C@@H](O)COC[C@@H]2O[C@H](CC(=O)NCC3CCCCC3)CC[C@H]21,·,-1,·,·,·
CSc1nc(-c2ccccc2)cc(C(F)(F)F)c1C#N,7,·,-1,2,0
COc1ccc(NC(=O)Nc2ccc3c(c2)C(=O)N([C@@H](C)CO)C[C@H](C)[C@@H](CN(C)S(=O)(=O)c2ccc(C)cc2)OCCCC[C@@H](C)O3)cc1,·,-6,·,·,·
Clc1ccc2c(c1)C1OCCC1C(c1ccco1)N2 (stereo unspecified),10,1,-2,69*,-4
CCc1nnc(NC(=O)c2ccc(NS(=O)(=O)c3ccccc3)cc2)s1,34*,-2,-9,10,-1
COc1cc(/C=N/Nc2cc(C)nc(N)n2)ccc1O,19,1,2,-1,-3
COc1cc(/C=C2/C(=O)NN(c3cccc(Cl)c3)C2=O)cc(OC)c1O,14,2,-4,-6,11*
COc1ccc2c(c1)c1ncn(CCN3CCNCC3)c(=O)c1n2C,1,·,3,129*,1
O=C(NCCC1=CCCCC1)c1coc(=O)c(Br)c1,39*,1,-8,14,-6
C[C@@H]1CN([C@H](C)CO)C(=O)c2cc(NC(=O)CCCN(C)C)ccc2O[C@@H]1CN(C)C(=O)Nc1ccc2c(c1)OCO2,·,1,·,·,·
COc1ccc(NC(=O)/C(=C\c2ccc(OC)c(OC)c2)NC(=O)c2ccco2)cc1,37*,0,-6,0,-1
CCOC(=O)CC(=O)CSc1nc2c(sc(=S)n2-c2ccccc2)c(=O)[nH]1,30,2,2,-2,-4
